Test results as given in PubChem BioAssay AID624296 (National Center for Advancing Translational Sciences (NCATS), 2012).
In all, about 350,000 compounds went through this assay and about 9,900 (2.8%) were called active. Inconclusive results (about 15%) are left out. Calls come from the whole dose curve; as a rule, active = well fitted activation curve with a large enough effect; inconclusive = small, poorly fitted or top-dose-only effect; inactive = no such curve, though single readings can be large or run the other way. The list comes from a sample in which actives are over-represented; it also holds similar structures and randomly drawn compounds.

Test: A quantitative high throughput screen for small molecules that induce DNA re-replication in MCF 10a normal breast cells. For activity, positive = re-replication: % of control where 0% means no effect. Note: nearly all actives have a fitted effect of over 50% in size.
Settings: MCF 10A DNA re-replication, Hoechst nuclear intensity, 48 h; series mostly up to 46.1 µM; activity, positive = re-replication: at the top concentration
Potency is the fitted concentration of half-maximal effect.

Structure (SMILES) | activity, positive = re-replication | Potency
O=C(CCl)Nc1ccc(Sc2ccc(NC(=O)CCl)cc2)cc1 |  | 6.51 µM (active)
O=C(NCCN1CCOCC1)c1cc(-c2cccs2)nc2ccccc12 | 6.61% (inactive) | 
OCc1ccc(OCCCOc2cccc3cccnc23)cc1 | -8.56% (inactive) | 
CC1CCN(C(=S)NC(=O)c2ccccc2Br)CC1 | 5.23% (inactive) | 
O=C(c1cn(-c2ccccc2)nc1-c1cccnc1)N1CCN(S(=O)(=O)c2ccccc2F)CC1 | 7.54% (inactive) | 
CCCCC(=O)N/N=C(\C)CC(=O)Nc1cc(Cl)ccc1OC | -0.526% (inactive) | 
CCS(=O)(=O)Nc1ccc(C2=NN(C(C)=O)C(c3cccs3)C2)cc1 (configuration not stated) |  | 9.2 µM (active)
Nc1nc(-c2sc3nc4c(cc3c2N)CCCC4)nc(N2CCOCC2)n1 |  | 6.51 µM (active)
Cc1ccc(CNC(=O)CCNC(=O)Cn2ccc3ccccc3c2=O)cc1 | -0.229% (inactive) | 
COc1cc(/C=C(\C#N)C(=O)Nc2ccc3ccccc3c2)c([N+](=O)[O-])cc1OC | 15.9% (inactive) | 
Cc1cccc(N(CC(=O)N=Nc2c(O)[nH]c3ccccc23)S(C)(=O)=O)c1C | 11.1% (inactive) | 
CCCOc1ccc(Cn2ccnc2)cc1[N+](=O)[O-] | 4.34% (inactive) | 
O=C(O)C(=Cc1ccccc1[N+](=O)[O-])c1ccccc1 | -1.41% (inactive) | 
CCC1=Nc2cc(C(=O)NCCN3CCCC3)ccc2Sc2ccc(C)cc21 | 17% (inactive) | 
O=C(Nc1cccc(Br)c1)c1ccc2snnc2c1 | 8.15% (inactive) | 
COc1cc(NC(=O)c2[nH]cnc2C(N)=O)cc(C(=O)Nc2cccc(C(F)(F)F)c2)c1 |  | 7.31 µM (active)
COc1cc(NC(=O)c2cccnc2SC)cc(OC)c1 | 11.3% (inactive) | 
CN(C)CCCN(C(=O)COc1ccccc1)c1nc2c(Cl)cccc2s1 | 0.434% (inactive) | 
Cc1cccc(C(=O)NCCCN(C)CCCNC(=O)c2cccc(C)c2)c1 | -1.15% (inactive) | 
COc1ccc(/C=C/C(=O)OCC(=O)NC2CCCCCC2)cc1OC | -3.09% (inactive) | 
O=C(N[C@@H](Cc1ccccc1)C(=O)OCc1ccccc1)c1nc[nH]c1C(=O)N[C@@H](Cc1ccccc1)C(=O)OCc1ccccc1 | 16.7% (inactive) | 
C=CCn1c(=O)n(C)c2c(=O)n(C)c(=O)n(C)c21 | -42.5% (inactive) | 
O=c1[nH]nc(SCCS(=O)(=O)c2ccc(F)cc2)n1-c1ccccc1C(F)(F)F |  | 18.4 µM (active)
Cc1cccn2c(=O)c3cc(C(=O)N4COCC4(C)C)n(C)c3nc12 | 11% (inactive) | 
NC(=O)C1CCN(C(=O)c2ccc(F)c(S(=O)(=O)N3CCOCC3)c2)CC1 | -3.07% (inactive) | 
CCOC(=O)c1c(-c2ccccc2)oc2ccc(OCC(=O)NN)cc12 | 4.39% (inactive) | 
CN1C(=O)c2ccc(NC(=O)C3CCCCC3)cc2C1=O |  | 10.3 µM (active)
